Test results from PubChem BioAssay (NCI).
About 83,000 compounds went through this panel and 20% of them were active in at least one assay; those are over-represented in the sample as a whole.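 Compound tested at a single concentration for 48 hours in 96-well plates; a percent growth value below 10 was scored as active.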 Unmarked numbers belong to inactive results. Calls of active or inactive are those of the source.

system: MDA-MB-468 breast; assay: NCI-60 one-dose screen, 48 h (100 = growth as untreated, 0 = no growth, -100 = all killed); details: 10 µM unless noted

Compound	growth
COc1ccc(N2CCN(C3=C(Cl)C(=O)C(C)=C(C)C3=O)CC2)cc1	74.1%
CC1(C=O)NC(=O)NC1=O (stereo not given)	101%
O=S(=O)(O)c1ccc(F)cc1	122%
CCOC(C=O)OCC	102%
Clc1ccc2c(NCCCCNc3nc(N4CCOCC4)nc4ccccc34)ccnc2c1	24.9%
CC/C(=C(\c1ccc(OCCN2CCCCCCC2)cc1)c1ccc(OC(=O)C2CCCCC2)cc1)c1ccc(Cl)cc1	114%
C=CC(=O)N1CC=C(c2cc3c(N[C@H](C)c4ccccc4)ncnc3[nH]2)CC1	33.3%
CC[C@]1(O)C[C@@H]2CN(CCc3c([nH]c4ccccc34)[C@@](C(=O)OC)(c3cc4c(cc3OC)N(C)[C@H]3[C@@](O)(C(=O)OC)[C@H](OC(C)=O)[C@]5(CC)C=CCN6CC[C@]43[C@@H]65)C2)C1	19.8%
O=c1[nH][nH]c(-c2ccc(F)cc2)c1-c1nc2ccccc2s1	100%
COc1ccc(C(=O)/C=C/c2ccc(N3CCCCC3)cc2)cc1OC	61.8%
O=C1c2ccccc2C(=O)N1OCc1ccccc1	125%
COC(=O)c1c2c(c(C)[n+]([O-])c1C)C(=O)C(NCc1ccc(F)c(Cl)c1)=CC2=O	-18% (active)
N#CC1=C(/N=C/c2ccccc2)Oc2c(ccc3ccccc23)C1c1ccccc1 (stereo not given)	6.43% (active)
CCOC(=O)C1CSC(C)(C(=O)OCC)N1 (stereo not given)	105%
CC1=C(NCCN2CCCC2)C(=O)c2c(OCc3cccc(Cl)c3)cccc2C1=O	69.6%
COc1cc(/C=C/C(=O)c2cc(-c3ccc(F)cc3)ccc2O)cc(OC)c1OC	65.6%
N#CC1C(=O)NC(c2ccccc2[N+](=O)[O-])c2sc3c(F)cccc3c21 (stereo not given)	-49% (active)
COc1cc(C2CC(c3cccc(Nc4ccnc5cc(Cl)ccc45)c3)=NN2c2ccccc2)cc(OC)c1OC (stereo not given)	82.1%
CN(C)c1ccc(-c2ccc3[nH]c(=O)nc(-c4ccccc4)c3c2)cn1	42.4%
CC(C)(C)c1ccc(C(=O)Nc2sc3c(c2C(N)=O)CC/C(=N\O)C3)cc1	2.17% (active)
NC(=O)c1c(NC(=O)/C=C/c2cccs2)sc2c1CCC(=O)C2	37.2%
CC(C)(C)c1ccc(Cn2c(-c3nonc3N)nc3ccccc32)cc1	47.6%
COc1cc(/C=C2\C(=O)N(c3c(Cl)cccc3Cl)c3ccccc32)cc(OC)c1O	57.4%
O=c1[nH]c2ccc(Br)cc2c2c1C(c1ccc(Cl)cc1)c1c(ncn3nc(-c4ccco4)nc13)O2 (stereo not given)	85.9%
COc1ccc2c(c1OC)CO[C@@H]2[C@H]1c2c(cc3c(c2OC)OCO3)CCN1S(=O)(=O)c1cn(C)cn1	17.4%
